High-throughput results deposited in PubChem BioAssay by National Center for Advancing Translational Sciences (NCATS).
Hits are enriched below; roughly 2.8% of the tested compounds scored in any of these assays.
POLK inh: blocks human DNA polymerase kappa activity; Q9UBT6; purified Pol kappa, fluorescent DNA synthesis assay, 10 min; Potency, µM (series often up to 107 µM), without a hit: top-dose activity, negative = inhibition, usual class: inhibitors; 0.53% of 400,000 active; AID 588579; further: potency means the concentration at half of the fitted maximal effect; on the % scale 0 is the no-effect control and ±100 the full control effect
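First, compounds were pin-transferred onto 10 nM Pol kappa. After 15 min at room temperature, substrate was added to 50 nM final. Fluorescence was then measured kinetically at 0 and 10 min.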
WRN helicase inh: inhibitors of human WRN helicase | WRN helicase unwinding, fluorescent forked duplex, kinetic | Potency, µM (titrated, usually from 114 µM), for the others: top-dose activity change, negative = inhibition, usual class: inhibitors | Q14191 | AID 651768 | 0.46% of 360,000 active; further: potency means the concentration at half of the fitted maximal effect; on the % scale 0 is the no-effect control and ±100 the full control effect; nearly all actives have a fitted effect of over 55% in size
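Primary qHTS, 1536-well format. 20 nM WRN + compound, 15 min RT; start with 100 nM forked fluorophore/quencher duplex, 2 mM ATP (final); kinetic read ex 525/em 598 nm.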
POLH inh: blocks human DNA polymerase eta activity. Q9Y253. Potency, µM (titrated, usually from 114 µM), inactives show at the top dose activity change, negative = inhibition, actives largely listed as inhibitors. 1.2% of 390,000 active. recombinant Pol eta, fluorescent DNA replication assay; further: potency means the concentration at half of the fitted maximal effect; on the % scale 0 is the no-effect control and ±100 the full control effect
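Pol eta at 10 nM preincubated with compounds 15 min at room temperature; reaction started with fluorescent substrate (50 nM final) and read kinetically at 0 and 10 min.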
Pol beta inh: blocks human DNA polymerase beta activity; P06746; Pol beta primer extension/strand displacement, fluorescence kinetic; Potency, µM (doses to about 114 µM), without a hit: top-dose activity change, negative = inhibition, actives largely listed as inhibitors; 1.3% of 340,000 active; further: potency means the concentration at half of the fitted maximal effect; on the % scale 0 is the no-effect control and ±100 the full control effect
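Pol beta (10 nM) was preincubated with compound for 15 min at room temperature. The reaction was then started with 50 nM substrate and read immediately and after a further 10 min at room temperature.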
PI5P4Ka inh: PI5P4K alpha (human) kinase inhibition; P48426; PI5P4Kalpha enzyme, ADP-Glo luminescence, 60 min; stronger effect = lower value; max response, %; 1.2% of 330,000 active; AID 652105; active means max response of -50% or lower; inconclusive means between -30% and -50%; inactive means -30% or higher; further: value at the top dose of about 77 µM; on the % scale 0 is the no-effect control and ±100 the full control effect
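PI5P4Kalpha ADP-Glo assay; 5 microM ATP final; 60 min RT reaction; HEPES pH 7.4/EGTA/CHAPS, 5% DMSO; controls lacking substrate or enzyme; luminescent end-point.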
Pol iota inh: DNA polymerase iota (human) inhibition; Q9UNA4; Pol iota fluorescent replication assay, 10 min; Potency, µM (highest dose often 115 µM), inactives show at the top dose activity, negative = inhibition, actives largely listed as inhibitors; 1% of 390,000 active; further: potency means the concentration at half of the fitted maximal effect
Target sequence (Q9UNA4 whole entry, looked up): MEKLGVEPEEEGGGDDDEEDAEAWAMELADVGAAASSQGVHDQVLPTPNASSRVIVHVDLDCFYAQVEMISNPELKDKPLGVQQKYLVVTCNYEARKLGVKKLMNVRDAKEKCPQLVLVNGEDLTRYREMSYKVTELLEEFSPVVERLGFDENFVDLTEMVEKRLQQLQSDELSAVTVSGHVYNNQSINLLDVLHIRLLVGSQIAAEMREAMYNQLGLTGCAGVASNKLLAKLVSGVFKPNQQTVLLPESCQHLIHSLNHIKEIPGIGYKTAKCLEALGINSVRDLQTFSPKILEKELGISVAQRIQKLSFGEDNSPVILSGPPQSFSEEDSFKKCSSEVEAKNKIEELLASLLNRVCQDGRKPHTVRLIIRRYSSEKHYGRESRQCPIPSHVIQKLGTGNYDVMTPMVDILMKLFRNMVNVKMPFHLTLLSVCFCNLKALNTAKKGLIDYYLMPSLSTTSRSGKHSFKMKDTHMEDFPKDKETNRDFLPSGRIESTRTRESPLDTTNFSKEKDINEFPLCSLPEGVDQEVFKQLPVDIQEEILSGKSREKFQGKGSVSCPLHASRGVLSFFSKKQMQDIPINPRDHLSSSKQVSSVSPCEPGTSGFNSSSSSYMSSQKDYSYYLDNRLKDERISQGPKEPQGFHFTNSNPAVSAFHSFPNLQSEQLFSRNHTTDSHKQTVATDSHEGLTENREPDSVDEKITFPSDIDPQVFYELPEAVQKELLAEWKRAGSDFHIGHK
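Fluorescent replication assay read twice, at 0 min and 10 min after adding 50 nM (final) substrate. Enzyme (10 nM) and compounds were first incubated 15 min at room temperature; enzyme-free buffer wells were negative controls.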
Starred values were filed as active, the others as inactive; ? = inconclusive; nt = not tested or not shown; ! = not confirmed by another sample; [ ] = remark or other dose. Unless noted, the call rests on the fitted dose curve; in most records, active means well fitted curve in the direction sought with a large enough effect; inconclusive means small, poorly fitted or top-dose-only effect, or another doubt; inactive means no such curve, though single readings can be large; an effect the other way counts as inactive or inconclusive.

SMILES	POLK inh	WRN helicase inh	POLH inh	Pol beta inh	PI5P4Ka inh	Pol iota inh
Cc1c(-c2ccccc2)c(=O)oc2c(CN3CCCC3)c(O)ccc12	-13%[60.1 µM]	nt	-4%	-28%	nt	-6%
C[C@H](C(=O)O)c1cccc(C(=O)c2ccccc2)c1	11µM*!	3%	-18%	nt	-1	15%
CCc1noc(C)c1C(=O)N(CC(C)C)c1c(N)n(Cc2ccccc2)c(=O)[nH]c1=O	2%	-4%	-14%	nt	1	-5%
CCOC(=O)c1cnc2nc(NCc3ccc(OC)c(OC)c3)[nH]n2c1=O	-3%	-10%[57.1 µM]	20µM*	35µM*	-14	?
O=C(CCc1ccc(O)cc1)c1c(O)cc(O)cc1O	?	-3%	-1%[57.1 µM]	7.1µM*	-69*	-21%[58.9 µM]
Cc1ccc(-c2nn3c(=O)cc(CN4CCN(C(=O)c5ccc(C(C)(C)C)cc5)CC4)nc3s2)cc1	-8%[60.1 µM]	nt	-2%	2%	nt	13%
O=C(O)CSc1nnc(CNc2cccc(C(F)(F)F)c2)n1Cc1ccco1	-24%	-20%	-5%	-15%	-71*	?
Cc1ccc([N+](=O)[O-])cc1-c1ccc(/C=C(\C#N)c2[nH]nc(N)c2C#N)o1	?	?	?	6.3µM*	-55*	56µM*
N#C/C(=C/c1cn(Cc2ccc(F)cc2)c2ccccc12)C(=O)Nc1cccc(Cl)c1	?	nt	-17%	1%	nt	56µM*
CC(=O)c1cccc2c1OC(C)C(=O)N2Cc1ccc(Cl)cc1 (stereo unspecified)	nt	-3%	nt	nt	0	nt
CCC(CC)C(=O)Nc1ccc(OCc2cc(=O)n3ccc(C)cc3n2)cc1	2%[60.1 µM]	nt	-15%	1%	nt	?
CC(C)(C)NC(=O)C(c1cccc2ccccc12)n1c(=O)c(-c2ccccc2)nc2ccccc21 (stereo unspecified)	nt	-1%	nt	nt	3	nt
Cc1ccc(C2NC(=S)N3C(c4ccc(C)cc4)NC(=S)N23)cc1 (stereo unspecified)	nt	-2%	-10%	nt	-79*	nt
CCC1C/C(=C\c2cccnc2)C(=O)/C(=C/c2cccnc2)C1 (stereo unspecified)	-6%	?	11µM*	0%	3	22µM*
Cc1ccc(C2=NN=C(NC(=O)CSc3nnc4c5ccccc5n(C)c4n3)SC2)cc1	-7%	-16%	?	35µM*	?	-17%
Cc1ccc(OCC(=O)Nc2ccc(Cl)c(-c3nc4ncccc4o3)c2)cc1C	1%[60.1 µM]	nt	-12%	?	nt	-5%
Cc1cc(C)n2c(nc3ccccc32)c1C(=O)NCc1ccccc1	?	-7%	-16%	1%	2	17%
CS(=O)(=O)c1ccc2nc(NC(=O)Nc3ccc(Cl)c(Cl)c3)sc2c1	-8%	-4%	-16%	-16%	-21	139%
O=C(NCCc1ccccc1F)C1C(=O)Nc2ccccc2C(=O)N1C1CCCCC1 (stereo unspecified)	nt	4%	nt	nt	3	nt
CC1=C(C(=O)OCc2ccccc2)C(c2ccccc2OS(=O)(=O)c2ccc([N+](=O)[O-])cc2)NC(=O)N1CCCC(=O)O (stereo unspecified)	-4%	-10%	-1%	nt	-64*	-7%
c1cnc2c(c1)ccc1cccnc12	-5%[60.1 µM]	-6%	1%[57.1 µM]	10%[57.1 µM]	3	-6%[58.9 µM]
O=C1[C@@H]2C[C@@H]3C[C@H]1C[C@@](O)(C3)C2	5%[19.4 µM]	nt	nt	nt	nt	nt
COc1ccc(OC)c(Nc2cc3ccccc3c(=O)[nH]2)c1	-6%	-10%[57.1 µM]	?	nt	0	32µM*
CC(=O)c1ccc(NC(=O)Cn2c(=O)nc(-c3ccccc3)c3ccccc32)cc1	-9%[60.1 µM]	nt	-10%	-18%	nt	71µM*
CCCN(C(=O)COC(=O)c1cc(CC)c(C)s1)c1c(N)n(Cc2ccccc2)c(=O)[nH]c1=O	?	-8%[11.6 µM]	18µM*	nt	?	40µM*
SMILES	POLK inh	WRN helicase inh	POLH inh	Pol beta inh	PI5P4Ka inh	Pol iota inh
Cc1cc2ccccn2c1C(=O)c1nc(NCc2ccccc2)ncc1Cl	4%	-1%	-12%	4%	5	79µM*!
Nc1nc(N)nc(-c2cc(Cl)ccc2Cl)n1	14%[60.1 µM]	1%[11.6 µM]	-2%	nt	0	79µM*
O=C(N/N=C/c1c(O)n(-c2ccccc2Cl)c(=O)c2ccccc12)C1COc2ccccc2O1 (stereo unspecified)	-32%	?	-15%	-2%	-53*	39%
Cc1ccc(C2(SCC(N)C(=O)O)c3ccccc3-c3ccccc32)cc1 (stereo unspecified)	?	-12%	22µM*	nt	-19	?
CCCCCCCC(=O)N/N=C/c1ccc([N+](=O)[O-])o1	-27%	2%	-16%	-24%	1	?
CCCCNC(=O)C1(C)CCN1C(=O)c1ccc(OC)c(F)c1 (stereo unspecified)	nt	-10%	nt	nt	5	nt
CN(C)c1ccc(/C=C/c2ccncc2)cc1	-10%	?	5%	1%	2	41%
Cc1c(C(=O)Nc2ccc(-c3nc4cc(Cl)ccc4o3)cc2)oc2ccccc12	-20%	nt	-19%	-13%	nt	?
O=C(Cn1ncn2c(cc3ccccc32)c1=O)NCc1ccc(F)cc1	5%	nt	-3%	20%	nt	17%
CC(C)(C)OC(=O)NNC(=O)c1cccs1	1%	16%	-11%	15%	0	43%
COc1ccc(/C=C2/C(=O)N(c3ccccc3)N=C2C)cc1OC	-3%	-15%[57.1 µM]	-8%	?	-1	2.5µM*
Cc1ccc(S(=O)(=O)Nc2cc(Cl)c3oc4c(c3c2)C(=O)CC(C)(C)C4)cc1	-28%	nt	-8%	-3%	nt	14%
C=CS(=O)(=O)c1ccc(Oc2ccc(S(=O)(=O)C=C)cc2)cc1	-3%	?	?	16%	-7	10µM*
c1ccc2sc(SN3CCOCC3)nc2c1	5%[19.4 µM]	-11%	-2%	13%	-76*	-3%
Cc1ccc(C(=O)Nc2ccccc2C(=O)NCc2ccco2)cc1S(=O)(=O)N1CCCCC1	-11%	-8%	-12%	-29%	4	-1%
C/C=C/c1ccc(OCC(=O)OCC)c(OC)c1	-7%	-5%	-6%	30%	-3	-18%
C[C@@H]1CN([C@@H](C)CO)C(=O)CCCn2nncc2CO[C@@H]1CN(C)C(=O)Nc1ccnc(N2CCOCC2)c1	nt	3%	-16%	nt	-5	nt
CCCCCC(=O)Cc1cc(O)cc2c1C(=O)Oc1cc(O)c(C(=O)O)c(CCCCC)c1O2	79µM*	45µM*	18µM*	45µM*	-76*	71µM*
O=C(OCc1cc(=O)n2nc(-c3cccs3)sc2n1)c1ccccc1	-23%	nt	79µM*	35µM*	nt	79µM*
Cc1ccccc1-c1n[nH]nc1C1=CC(=O)C[C@H](c2ccc(F)cc2)C1	nt	-4%	-1%	nt	0	nt
O=C(COc1cccc2cccnc12)N/N=C/c1ccccc1O	-14%	?	-17%	32µM*	-3	4%
Nc1ccccc1Sc1ccc(C(=O)c2ccccc2C(=O)O)cc1[N+](=O)[O-]	-5%	-33%	?	-7%	-66*	-14%
